Screens from PubChem BioAssay.
Cycloheximide cs: counter-screen hit for Shiga toxin inhibitors, cycloheximide; cell reporter, cycloheximide protein synthesis inhibition counterscreen; max response, %; 300,000 tested, 12% active; in the data active = max response mostly above about 13%, no sharp cut-off; inactive = mostly below about 14%; also: read at 38.3 µM for the half of the compounds with a filed dose
Lassa entry inh: Lassa virus entry inhibition; 300,000 tested, 1.2% active; Lassa virus pseudotype entry inhibition, cell reporter; AID 540256; Potency, µM (highest dose often 37.9 µM), usual class: inhibitors; calls by dose curve; tested in HEK293 cells; also: nearly all actives have a fitted effect of over 50% in size
Shiga inhibitor: blocks Shiga toxin action in Vero cells; 290,000 tested, 9.2% active; Vero cells, Shiga toxin protein synthesis inhibition reporter; inhibition, % at 38.7 µM; AID 2315; in the data active = inhibition mostly above about 28%, no sharp cut-off; inactive = mostly below about 43%
Pf growth 48h: P. falciparum growth inhibition at 48 hours (one generation) | P. falciparum luciferase growth in erythrocytes, 48 h | Potency, µM (doses to about 28.7 µM), most hits filed as inhibitors | 310,000 tested, 5.9% active | AID 504832
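Luminescence readout; reporter = integrated firefly luciferase in P. falciparum. RBC culture at 2% hematocrit, 0.1% parasitemia final, 37 C/5% CO2; decreased signal taken as growth inhibition.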
Pf growth 96h: P. falciparum growth inhibition at 96 hours. P. falciparum luciferase reporter growth, 96 h. Potency, µM (series often up to 28.7 µM), most hits filed as inhibitors. 320,000 tested, 6.9% active. AID 504834
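Two parasite generations (96 h, 37 C, 5% CO2) of compound exposure in infected erythrocytes (0.05% parasitemia, 2% hematocrit). Luciferase-reporter P. falciparum; decreased luminescence indicates inhibited growth, aimed at apicoplast-acting delayed death.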
MARV entry inh: blocks Marburg virus binding to or entry into cells | Marburg virus pseudotyped entry inhibition, cell reporter | Potency, µM (highest dose often 37.8 µM), usual class: inhibitors | 300,000 tested, 1.8% active | AID 540276; calls by dose curve; tested in HEK293 cells
Large screens that a line does not name were inactive. Sampled rows, rich in hits. Any-hit rate of the full collection: about 19%. Unless noted, calls follow the shape of the dose curve; as a rule, active = well fitted inhibition curve with a large enough effect; inconclusive = small, poorly fitted or top-dose-only effect, or another doubt; inactive = no such curve, though single readings can be large or run the other way.

COc1ccc(/C(N)=N/OC(=O)COc2ccccc2Cl)cc1	Cycloheximide cs 45.8, Shiga inhibitor 25.6
CCc1ccc(C2CC(c3ccc(C)cc3)Nc3nc(N)nn32)cc1 (stereo not drawn)	none
CCOC(=O)c1cccc(-n2c(C)nc3ccccc3c2=O)c1	Pf growth 96h 9.28µM
O=C(Nc1cccc(Cl)c1)Nc1cnccn1	Pf growth 48h inconclusive (no result: Lassa entry inh, MARV entry inh)
CCOc1ccc([C@H]2C[C@H](c3ccccc3)Nc3nc(N)nn32)cc1	none (no result: Cycloheximide cs, Lassa entry inh, Shiga inhibitor, Pf growth 48h, Pf growth 96h)
O=C(NC(=S)Nc1ccc(NC(=O)c2ccccc2)cc1)c1ccc(F)cc1	Pf growth 48h 6.6µM, Pf growth 96h 6.6µM
Cc1[nH][nH]c(=O)c1N=Nc1ccc(Br)c(Cl)c1	Lassa entry inh inconclusive (no result: Cycloheximide cs, Shiga inhibitor, Pf growth 48h, Pf growth 96h)
O=Cc1ccc(N2CCCC2)o1	none
CC(C)N1C/C(=C/c2cccnc2)C(=O)/C(=C/c2cccnc2)C1	Cycloheximide cs 20.6, Lassa entry inh 12.6µM, Pf growth 48h 13.1µM, MARV entry inh 4.47µM
CC(C)c1ccc(NC(=O)CN2C(=O)CSc3ccc(S(=O)(=O)N4CCCC4)cc32)cc1	none (no result: Cycloheximide cs, Shiga inhibitor, Pf growth 48h, Pf growth 96h, MARV entry inh)
COc1ccc(N2CCN(c3nccs3)CC2)cc1	Cycloheximide cs 37, Lassa entry inh inconclusive, Shiga inhibitor 72
Cc1ccc(CN2CCN(/N=C/c3ccc(O)c(O)c3)CC2)cc1	none (no result: Lassa entry inh, MARV entry inh)
COc1ccc(/C=N/NC(=O)COc2ccc(Cl)cc2Cl)cc1Cn1nc(C)cc1C	none
COc1ccc(Nc2nc(N)nc(CN3CCOCC3)n2)cc1	none
O=C(O)c1ccc(/C=N/Nc2ccc(C(F)(F)F)cn2)cc1	Cycloheximide cs 35.3, Shiga inhibitor 83.7
COc1ccc(C)cc1NS(=O)(=O)c1cc2c3c(c1)CC(=O)N3CCC2	none (no result: Cycloheximide cs, Shiga inhibitor, Pf growth 48h, Pf growth 96h, MARV entry inh)
COc1ccc(Nc2cccccc2=O)cc1	none
O=C(Nc1ccccc1)Nc1cnccn1	Shiga inhibitor 24 (no result: Lassa entry inh, MARV entry inh)
O=C(CCC1CCCC1)Nc1ccon1	none (no result: Pf growth 96h)
COCCCNC(=O)c1ccccc1NS(C)(=O)=O	MARV entry inh inconclusive (no result: Pf growth 96h)
COc1ccc(-c2cc(=Nc3c(C)n(C)n(-c4ccccc4)c3=O)c3ccccc3o2)cc1	Cycloheximide cs 41.4, Shiga inhibitor 48.4, MARV entry inh inconclusive
Cc1ccc(NC(=O)c2cc(S(=O)(=O)N3CCOCC3)cs2)cc1	Pf growth 48h inconclusive
CC1=C(C(=O)Nc2ccccc2)C(c2ccc(Cl)cc2)n2c(s/c(=C/c3cccc(OCC(=O)O)c3)c2=O)=N1 (stereo not drawn)	Pf growth 48h 1.65µM
Cc1ccc(C(=O)Nc2ccc(N3CCCC3)cc2)c(C)c1	Cycloheximide cs 15, Lassa entry inh inconclusive, Pf growth 48h inconclusive, Pf growth 96h inconclusive, MARV entry inh inconclusive
CCCCCCNC(=O)c1c(O)c2cccc3c2n(c1=O)CCC3	Pf growth 96h inconclusive, MARV entry inh inconclusive
O=C(O)c1n[nH]c2ccccc12	Pf growth 96h inconclusive
CCCCSc1nc(NCc2ccco2)c2c3c(sc2n1)COC(C)(C)C3	Cycloheximide cs 44.3, Shiga inhibitor 69.8, Pf growth 48h 10.4µM, Pf growth 96h inconclusive
COc1ccc(C(=O)CNc2ccc(C)cc2C)cc1	Cycloheximide cs 25
C/C(=N/N=C/c1ccccc1O)c1ccccc1O	Cycloheximide cs 43.4, Shiga inhibitor 89.0, MARV entry inh inconclusive
COc1ccc(-c2ccc(=O)n(CC(=O)Nc3cccc(O)c3)n2)cc1OC	none
C/C(=C/c1oc2ccc(O)cc2c1[N+](=O)[O-])N(C)C	Pf growth 96h 15µM (no result: Pf growth 48h)
O=C(O)CNC(=O)C1(N2C(=O)c3ccccc3C2=O)CCCC1	none (no result: Cycloheximide cs, Shiga inhibitor, Pf growth 48h, Pf growth 96h)
CCOC(=O)C(O)(c1ccc(NC(=O)NC2CCCCC2)cc1)C(F)(F)F (stereo not drawn)	Cycloheximide cs 20, Lassa entry inh inconclusive, MARV entry inh inconclusive (no result: Pf growth 48h)
O=C(COc1cc2oc(=O)c3c(c2cc1Cl)CCC3)NCC(O)c1ccccc1 (stereo not drawn)	Pf growth 96h 13µM (no result: Lassa entry inh, MARV entry inh)
CC(Sc1ncccn1)C(=O)N1CCc2ccccc21 (stereo not drawn)	Pf growth 48h inconclusive, MARV entry inh inconclusive (no result: Cycloheximide cs, Shiga inhibitor)
CN1CCN(C(=O)c2cc(COc3ccccc3)on2)[C@@H](c2ccccc2)C1	Cycloheximide cs 54.8, Shiga inhibitor 117.5, Pf growth 48h inconclusive (no result: Lassa entry inh, MARV entry inh)
